# B1: unnamed (peptide)
# chain: NLDRSKISLPDFDDE
# Biological target: AgAbp1
# Experiment: SPOT peptide array binding signal intensity (averaged, normalized) (arbitrary units (background-subtracted, floor 0; scale differs between SH3 domains)); higher = stronger binding of the SH3 domain to the peptide
# Procedure, shortened: (§1)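 The binding signal is the normalized, background-subtracted spot intensity averaged over replicates; its arbitrary units differ between domains. It was obtained by incubating 10 μg/ml GST-fused SH3 domains from four yeast species overnight at 4°C in TBS-based blocking buffer on cellulose membranes with synthetic 15-mer peptides, cysteines replaced by serines, then detecting with anti-GST antibody, HRP anti-mouse secondary and luminol.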
row,Binder,SPOT peptide array binding signal intensity
1,B1,4.5

# Biological target: AgBbc1
# Experiment: as above
# Procedure, shortened: as §1
row,Binder,SPOT peptide array binding signal intensity
1,B1,0.75

# Biological target: AgBem1-D1
# Experiment: as above
# Procedure, shortened: as §1
row,Binder,SPOT peptide array binding signal intensity
1,B1,5.5

# Biological target: AgBzz1-D1
# Experiment: as above
# Procedure, shortened: as §1
row,Binder,SPOT peptide array binding signal intensity
1,B1,26

# Biological target: AgBzz1-D2
# Experiment: as above
# Procedure, shortened: as §1
row,Binder,SPOT peptide array binding signal intensity
1,B1,14

# Biological target: AgCyk3
# Experiment: as above
# Procedure, shortened: as §1
row,Binder,SPOT peptide array binding signal intensity
1,B1,≤ 0

# Biological target: AgFus1
# Experiment: as above
# Procedure, shortened: as §1
row,Binder,SPOT peptide array binding signal intensity
1,B1,42

# Biological target: AgHof1
# Experiment: as above
# Procedure, shortened: as §1
row,Binder,SPOT peptide array binding signal intensity
1,B1,11.5

# Biological target: AgHse1
# Experiment: as above
# Procedure, shortened: as §1
row,Binder,SPOT peptide array binding signal intensity
1,B1,716

# Biological target: AgLsb1
# Experiment: as above
# Procedure, shortened: as §1
row,Binder,SPOT peptide array binding signal intensity
1,B1,≤ 0

# Biological target: AgLsb4
# Experiment: as above
# Procedure, shortened: as §1
row,Binder,SPOT peptide array binding signal intensity
1,B1,18

# Biological target: AgMyo5
# Experiment: as above
# Procedure, shortened: as §1
row,Binder,SPOT peptide array binding signal intensity
1,B1,≤ 0

# Biological target: AgNbp2
# Experiment: as above
# Procedure, shortened: as §1
row,Binder,SPOT peptide array binding signal intensity
1,B1,4

# Biological target: AgRvs167
# Experiment: as above
# Procedure, shortened: as §1
row,Binder,SPOT peptide array binding signal intensity
1,B1,7

# Biological target: AgSho1
# Experiment: as above
# Procedure, shortened: as §1
row,Binder,SPOT peptide array binding signal intensity
1,B1,11.5

# Biological target: AgSla1-D1-D2
# Experiment: as above
# Procedure, shortened: as §1
row,Binder,SPOT peptide array binding signal intensity
1,B1,≤ 0

# Biological target: AgSla1-D3
# Experiment: as above
# Procedure, shortened: as §1
row,Binder,SPOT peptide array binding signal intensity
1,B1,≤ 0

# Biological target: CaAbp1-D1
# Experiment: as above
# Procedure, shortened: as §1
row,Binder,SPOT peptide array binding signal intensity
1,B1,33.5

# Biological target: CaAbp1-D2
# Experiment: as above
# Procedure, shortened: as §1
row,Binder,SPOT peptide array binding signal intensity
1,B1,26

# Biological target: CaBbc1
# Experiment: as above
# Procedure, shortened: as §1
row,Binder,SPOT peptide array binding signal intensity
1,B1,8

# Biological target: CaBem1-D1
# Experiment: as above
# Procedure, shortened: as §1
row,Binder,SPOT peptide array binding signal intensity
1,B1,4

# Biological target: CaBzz1-D1
# Experiment: as above
# Procedure, shortened: as §1
row,Binder,SPOT peptide array binding signal intensity
1,B1,31

# Biological target: CaBzz1-D2
# Experiment: as above
# Procedure, shortened: as §1
row,Binder,SPOT peptide array binding signal intensity
1,B1,2.5

# Biological target: CaCyk3
# Experiment: as above
# Procedure, shortened: as §1
row,Binder,SPOT peptide array binding signal intensity
1,B1,≤ 0

# Biological target: CaFus1
# Experiment: as above
# Procedure, shortened: as §1
row,Binder,SPOT peptide array binding signal intensity
1,B1,283

# Biological target: CaHof1
# Experiment: as above
# Procedure, shortened: as §1
row,Binder,SPOT peptide array binding signal intensity
1,B1,1.5

# Biological target: CaHse1
# Experiment: as above
# Procedure, shortened: as §1
row,Binder,SPOT peptide array binding signal intensity
1,B1,21

# Biological target: CaLsb1
# Experiment: as above
# Procedure, shortened: as §1
row,Binder,SPOT peptide array binding signal intensity
1,B1,≤ 0

# Biological target: CaLsb4
# Experiment: as above
# Procedure, shortened: as §1
row,Binder,SPOT peptide array binding signal intensity
1,B1,≤ 0

# Biological target: CaMyo5
# Experiment: as above
# Procedure, shortened: as §1
row,Binder,SPOT peptide array binding signal intensity
1,B1,6.25

# Biological target: CaNbp2
# Experiment: as above
# Procedure, shortened: as §1
row,Binder,SPOT peptide array binding signal intensity
1,B1,193

# Biological target: CaRvs167
# Experiment: as above
# Procedure, shortened: as §1
row,Binder,SPOT peptide array binding signal intensity
1,B1,1.33

# Biological target: CaRvs167-3
# Experiment: as above
# Procedure, shortened: as §1
row,Binder,SPOT peptide array binding signal intensity
1,B1,1.25

# Biological target: CaSho1
# Experiment: as above
# Procedure, shortened: as §1
row,Binder,SPOT peptide array binding signal intensity
1,B1,74.5

# Biological target: CaSla1-D1-D2
# Experiment: as above
# Procedure, shortened: as §1
row,Binder,SPOT peptide array binding signal intensity
1,B1,≤ 0

# Biological target: CaSla1-D3
# Experiment: as above
# Procedure, shortened: as §1
row,Binder,SPOT peptide array binding signal intensity
1,B1,≤ 0

# Biological target: ScAbp1
# Experiment: as above
# Procedure, shortened: as §1
row,Binder,SPOT peptide array binding signal intensity
1,B1,11

# Biological target: ScBbc1
# Experiment: as above
# Procedure, shortened: as §1
row,Binder,SPOT peptide array binding signal intensity
1,B1,1.5

# Biological target: ScBem1-D1
# Experiment: as above
# Procedure, shortened: as §1
row,Binder,SPOT peptide array binding signal intensity
1,B1,1

# Biological target: ScBzz1-D1
# Experiment: as above
# Procedure, shortened: as §1
row,Binder,SPOT peptide array binding signal intensity
1,B1,39.5

# Biological target: ScBzz1-D2
# Experiment: as above
# Procedure, shortened: as §1
row,Binder,SPOT peptide array binding signal intensity
1,B1,18

# Biological target: ScCyk3
# Experiment: as above
# Procedure, shortened: as §1
row,Binder,SPOT peptide array binding signal intensity
1,B1,16

# Biological target: ScFus1
# Experiment: as above
# Procedure, shortened: as §1
row,Binder,SPOT peptide array binding signal intensity
1,B1,34

# Biological target: ScHof1
# Experiment: as above
# Procedure, shortened: as §1
row,Binder,SPOT peptide array binding signal intensity
1,B1,2

# Biological target: ScHse1
# Experiment: as above
# Procedure, shortened: as §1
row,Binder,SPOT peptide array binding signal intensity
1,B1,1260

# Biological target: ScLsb1
# Experiment: as above
# Procedure, shortened: as §1
row,Binder,SPOT peptide array binding signal intensity
1,B1,≤ 0

# Biological target: ScLsb2
# Experiment: as above
# Procedure, shortened: as §1
row,Binder,SPOT peptide array binding signal intensity
1,B1,≤ 0

# Biological target: ScLsb3
# Experiment: as above
# Procedure, shortened: as §1
row,Binder,SPOT peptide array binding signal intensity
1,B1,≤ 0

# Biological target: ScLsb4
# Experiment: as above
# Procedure, shortened: as §1
row,Binder,SPOT peptide array binding signal intensity
1,B1,3

# Biological target: ScMyo3
# Experiment: as above
# Procedure, shortened: as §1
row,Binder,SPOT peptide array binding signal intensity
1,B1,3.5

# Biological target: ScMyo5
# Experiment: as above
# Procedure, shortened: as §1
row,Binder,SPOT peptide array binding signal intensity
1,B1,4

# Biological target: ScNbp2
# Experiment: as above
# Procedure, shortened: as §1
row,Binder,SPOT peptide array binding signal intensity
1,B1,28

# Biological target: ScPex13
# Experiment: as above
# Procedure, shortened: as §1
row,Binder,SPOT peptide array binding signal intensity
1,B1,≤ 0

# Biological target: ScRvs167
# Experiment: as above
# Procedure, shortened: as §1
row,Binder,SPOT peptide array binding signal intensity
1,B1,0.167

# Biological target: ScSho1
# Experiment: as above
# Procedure, shortened: as §1
row,Binder,SPOT peptide array binding signal intensity
1,B1,87.5

# Biological target: ScSla1-D1-D2
# Experiment: as above
# Procedure, shortened: as §1
row,Binder,SPOT peptide array binding signal intensity
1,B1,≤ 0

# Biological target: ScSla1-D3
# Experiment: as above
# Procedure, shortened: as §1
row,Binder,SPOT peptide array binding signal intensity
1,B1,1

# Biological target: SpAbp1-D1
# Experiment: as above
# Procedure, shortened: as §1
row,Binder,SPOT peptide array binding signal intensity
1,B1,11

# Biological target: SpBbc1
# Experiment: as above
# Procedure, shortened: as §1
row,Binder,SPOT peptide array binding signal intensity
1,B1,≤ 0

# Biological target: SpBzz1-D1
# Experiment: as above
# Procedure, shortened: as §1
row,Binder,SPOT peptide array binding signal intensity
1,B1,14.5

# Biological target: SpBzz1-D2
# Experiment: as above
# Procedure, shortened: as §1
row,Binder,SPOT peptide array binding signal intensity
1,B1,≤ 0

# Biological target: SpCyk3
# Experiment: as above
# Procedure, shortened: as §1
row,Binder,SPOT peptide array binding signal intensity
1,B1,≤ 0

# Biological target: SpHof1
# Experiment: as above
# Procedure, shortened: as §1
row,Binder,SPOT peptide array binding signal intensity
1,B1,11.5

# Biological target: SpHof1-2
# Experiment: as above
# Procedure, shortened: as §1
row,Binder,SPOT peptide array binding signal intensity
1,B1,4

# Biological target: SpHof1-3
# Experiment: as above
# Procedure, shortened: as §1
row,Binder,SPOT peptide array binding signal intensity
1,B1,70

# Biological target: SpHse1
# Experiment: as above
# Procedure, shortened: as §1
row,Binder,SPOT peptide array binding signal intensity
1,B1,983

# Biological target: SpLsb1
# Experiment: as above
# Procedure, shortened: as §1
row,Binder,SPOT peptide array binding signal intensity
1,B1,≤ 0

# Biological target: SpLsb4
# Experiment: as above
# Procedure, shortened: as §1
row,Binder,SPOT peptide array binding signal intensity
1,B1,≤ 0

# Biological target: SpMyo1
# Experiment: as above
# Procedure, shortened: as §1
row,Binder,SPOT peptide array binding signal intensity
1,B1,9

# Biological target: SpNbp2
# Experiment: as above
# Procedure, shortened: as §1
row,Binder,SPOT peptide array binding signal intensity
1,B1,16

# Biological target: SpPex13
# Experiment: as above
# Procedure, shortened: as §1
row,Binder,SPOT peptide array binding signal intensity
1,B1,≤ 0

# Biological target: SpRvs167
# Experiment: as above
# Procedure, shortened: as §1
row,Binder,SPOT peptide array binding signal intensity
1,B1,0.5

# Biological target: SpSla1-D1-D2
# Experiment: as above
# Procedure, shortened: as §1
row,Binder,SPOT peptide array binding signal intensity
1,B1,≤ 0

# Biological target: SpSla1-D3
# Experiment: as above
# Procedure, shortened: as §1
row,Binder,SPOT peptide array binding signal intensity
1,B1,≤ 0
